Records with an inconclusive call do not appear. Active and inactive are the calls of the source. How the source made its calls: active means hit-call score of the fitted dose curve at least 0.9, where 1 is the maximum; inconclusive means response in the unintended direction; inactive means score below 0.9.

Sequence of human RAR-related Orphan Receptor gamma (RORg), RORC (gene 6097) (P51449 whole entry, looked up, the tested form may be a part): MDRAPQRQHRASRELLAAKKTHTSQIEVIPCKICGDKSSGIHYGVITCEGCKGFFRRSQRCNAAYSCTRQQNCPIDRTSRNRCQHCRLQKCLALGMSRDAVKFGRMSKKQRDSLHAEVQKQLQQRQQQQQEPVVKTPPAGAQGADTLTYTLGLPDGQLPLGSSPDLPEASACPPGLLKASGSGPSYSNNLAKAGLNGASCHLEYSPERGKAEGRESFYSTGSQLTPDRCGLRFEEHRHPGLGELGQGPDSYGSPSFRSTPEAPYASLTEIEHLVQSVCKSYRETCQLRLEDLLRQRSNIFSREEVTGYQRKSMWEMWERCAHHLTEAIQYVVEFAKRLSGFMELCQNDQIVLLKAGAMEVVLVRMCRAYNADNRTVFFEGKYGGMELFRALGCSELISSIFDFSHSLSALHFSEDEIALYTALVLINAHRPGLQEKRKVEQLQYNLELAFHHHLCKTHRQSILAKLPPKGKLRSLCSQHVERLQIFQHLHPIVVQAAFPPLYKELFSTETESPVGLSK
Sequence of Retinoic acid receptor RXR-alpha (Homo sapiens) (P19793 whole entry, looked up, the tested form may be a part): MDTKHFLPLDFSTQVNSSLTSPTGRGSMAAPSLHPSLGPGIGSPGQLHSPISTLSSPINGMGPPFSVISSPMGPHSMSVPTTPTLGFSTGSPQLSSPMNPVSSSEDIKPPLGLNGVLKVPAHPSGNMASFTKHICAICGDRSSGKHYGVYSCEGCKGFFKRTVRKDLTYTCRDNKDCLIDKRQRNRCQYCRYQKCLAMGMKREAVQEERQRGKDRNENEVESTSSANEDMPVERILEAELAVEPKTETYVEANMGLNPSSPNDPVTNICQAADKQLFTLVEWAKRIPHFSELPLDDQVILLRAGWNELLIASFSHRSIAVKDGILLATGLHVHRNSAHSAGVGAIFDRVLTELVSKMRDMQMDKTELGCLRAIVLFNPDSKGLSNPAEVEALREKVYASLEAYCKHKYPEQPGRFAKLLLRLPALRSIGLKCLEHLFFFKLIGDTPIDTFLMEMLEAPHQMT

In one assay the target is human RAR-related Orphan Receptor gamma (RORg), RORC (gene 6097) (UniProt P51449). Briefly: ATG_RORg_TRANS: Attagene TRANS-FACTORIAL HepG2 Assay for human RAR-related Orphan Receptor gamma (RORg) (AID 2283011).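 On AC50: potency for induction of reporter transcripts above DMSO so activators.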 The procedure, abridged:
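Chimeric RORg-Gal4 transactivation in transfected HepG2; 24 h exposure; RT-PCR/capillary electrophoresis readout of reporter mRNA, DMSO baseline.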
Consider `C=CCCCCCCCCCC`, for which the outcome was inactive.

As for `C=C(C)C(=O)OCCOC1CC2CC1C1C=CCC21` (centres undefined), the outcome was inactive.

As for `C=CCOC(=O)CCCCCC`, the molecule was called inactive.

Regarding `[Cl][Au]([Cl])[Cl]`, the outcome was inactive.

In the case of `Cc1ccc(N)c(S(=O)(=O)O)c1`, the outcome was inactive.

For the molecule `C=Cc1ccc(C(C)(C)C)cc1`, the molecule was called inactive.

What is called AC50 is the concentration at which the activity in the assay is half-maximal. For the molecule `O=C(CS)OCCOC(=O)CS`, the AC50 is 67 µM (active).

As for `Cc1ncc([N+](=O)[O-])n1CCO`, the call was inactive.

For `CCOc1ccc(NC(=O)CC(C)=O)cc1`, the outcome was inactive.

A further assay has as its target Retinoic acid receptor RXR-alpha (Homo sapiens) (UniProt P19793). Briefly: ATG_RXRa_TRANS: Attagene TRANS-FACTORIAL HepG2 Assay for human Retinoid X Receptor alpha (RXRa) (AID 2283012). The procedure, abridged:
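HepG2 cells transiently transfected with GAL4-UAS reporter units and chimeric RXRa-Gal4 protein, treated 24 h. Reporter mRNA measured by RT-PCR, fluorescent labelling, HpaI digestion and capillary electrophoresis. Induction fitted against DMSO.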
Consider `CCN(CCC#N)c1ccc(N=Nc2ccc([N+](=O)[O-])cc2)cc1`, for which the call was inactive.

Consider `COc1ccccc1[N+](=O)[O-]`, for which the molecule was classed as inactive.

As to `CCCN(CCC)S(=O)(=O)c1ccc(C(=O)O)cc1`, the result was inactive.

In the case of `O=[N+]([O-])c1ccc(O)cc1C(F)(F)F`, the call was inactive.

Consider `CC(=O)OCCCc1ccccc1`, for which the result was inactive.

Regarding `O=C(O)c1ccc(O)cc1`, the outcome was inactive.

`C=CCN(CC=C)CC=C`: the result was inactive.

For `CC1CCC(C(C)C)C(O)C1` (centres undefined), the call was inactive.

For `CC1(C)O[C@@H]2C[C@H]3[C@@H]4CCC5=CC(=O)C=C[C@]5(C)[C@@]4(F)[C@@H](O)C[C@]3(C)[C@]2(C(=O)CO)O1`, the molecule was called inactive.

As for `OCC#CCO`, the result was inactive.

Consider `CCCCOCC`, for which the call was inactive.

For the molecule `Nc1ccc(Cl)c([N+](=O)[O-])c1`, the outcome was inactive.

In the case of `CCOC(=O)CCc1ccccc1`, the result was inactive.

For the molecule `COc1cc(C(C)C)ccc1C`, the result was inactive.

`CCCCC(CC)COC(=O)c1ccc(O)cc1` (centres undefined): the molecule was called inactive.

Turning to `CCCCCC(C)=O`, the molecule was called inactive.

In the case of `CCCCCCC(O)CCCCCCCCCCC(=O)O` (centres undefined), the call was inactive.

As for `CC(=O)CC(=O)Nc1ccc(C)cc1C`, the molecule was called inactive.

`CC(C)(C)C1=CC(=O)C(C(C)(C)C)=CC1=O`: the molecule was classed as inactive.

As to `CC(C)OCCO`, the outcome was inactive.

On to `CCCCCCCC(=O)OCCCCCC`, for which the molecule was classed as inactive.

In the case of `COCCOCCOCCO`, the molecule was classed as inactive.

On to `C=CCCCCCCCCCC`, for which the call was inactive.

Regarding `C=CCOC(=O)CCCCCC`, the molecule was classed as inactive.

Consider `Cc1ccc(N)c(S(=O)(=O)O)c1`, for which the molecule was called inactive.

As for `C=Cc1ccc(C(C)(C)C)cc1`, the molecule was called inactive.

As to `O=C(CS)OCCOC(=O)CS`, the call was inactive.

Regarding `Cc1ncc([N+](=O)[O-])n1CCO`, the outcome was inactive.

For a further assay, the target named is human Retinoid X Receptor beta (RXRb), RXRB (gene 6257) (UniProt P28702). Briefly: ATG_RXRb_TRANS: Attagene TRANS-FACTORIAL HepG2 Assay for human Retinoid X Receptor beta (RXRb) (AID 2283013). In short, it runs like this: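 HepG2 cells were transiently transfected with multiplexed GAL4-UAS reporters and a chimeric RXRb-Gal4 construct, then exposed for 24 h. Reporter mRNA was quantified by RT-PCR, FAM labeling, HpaI digestion and capillary electrophoresis; gain of signal was scored against DMSO.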
Sequence of human Retinoid X Receptor beta (RXRb), RXRB (gene 6257) (P28702 whole entry, looked up, the tested form may be a part): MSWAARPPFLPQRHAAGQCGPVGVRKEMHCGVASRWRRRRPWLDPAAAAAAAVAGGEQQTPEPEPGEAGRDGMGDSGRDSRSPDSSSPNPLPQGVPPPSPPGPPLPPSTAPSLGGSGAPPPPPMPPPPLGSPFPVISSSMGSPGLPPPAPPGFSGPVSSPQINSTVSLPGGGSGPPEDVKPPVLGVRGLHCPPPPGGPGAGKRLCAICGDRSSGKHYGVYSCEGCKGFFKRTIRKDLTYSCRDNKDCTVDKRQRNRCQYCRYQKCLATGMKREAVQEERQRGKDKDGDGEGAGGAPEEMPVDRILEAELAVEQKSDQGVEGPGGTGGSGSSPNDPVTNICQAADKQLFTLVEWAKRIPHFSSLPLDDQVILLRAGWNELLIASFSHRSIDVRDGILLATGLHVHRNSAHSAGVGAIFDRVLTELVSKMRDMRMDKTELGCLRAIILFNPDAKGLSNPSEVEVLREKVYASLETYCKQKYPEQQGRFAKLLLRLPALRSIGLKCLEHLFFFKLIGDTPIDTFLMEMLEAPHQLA
Take `O=[N+]([O-])c1ccc(O)cc1C(F)(F)F`: the call was inactive.

In the case of `CC(=O)OCCCc1ccccc1`, the result was inactive.

Regarding `O=C(O)c1ccc(O)cc1`, the molecule was called inactive.

For `CC1(C)O[C@@H]2C[C@H]3[C@@H]4CCC5=CC(=O)C=C[C@]5(C)[C@@]4(F)[C@@H](O)C[C@]3(C)[C@]2(C(=O)CO)O1`, the molecule was classed as inactive.

`CCCCOCC`: the result was inactive.

For the molecule `CCOC(=O)CCc1ccccc1`, the result was inactive.

Turning to `CCCCC(CC)COC(=O)c1ccc(O)cc1` (centres undefined), the AC50 was 33.4 µM (active).

With `CCCCCC(C)=O`, the outcome was inactive.

On to `CCCCCCC(O)CCCCCCCCCCC(=O)O` (centres undefined), for which the AC50 is 22.7 µM (active).

`CC(C)(C)C1=CC(=O)C(C(C)(C)C)=CC1=O`: the AC50 was 13.7 µM (active).

With `CCCCCCCC(=O)OCCCCCC`, the result was inactive.

As to `C=CCCCCCCCCCC`, the molecule was classed as inactive.

As for `C=CCOC(=O)CCCCCC`, the outcome was inactive.

Take `C=Cc1ccc(C(C)(C)C)cc1`: the result was inactive.

Regarding `O=C(CS)OCCOC(=O)CS`, the molecule was classed as inactive.

As to `Cc1ncc([N+](=O)[O-])n1CCO`, the outcome was inactive.

The target in the next assay is human Thyroid Receptor alpha (THRa1), THRA (gene 7067) (UniProt P10827). Briefly: ATG_THRa1_TRANS: Attagene TRANS-FACTORIAL HepG2 Assay for human Thyroid Receptor alpha (THRa1) (AID 2283014). The procedure, abridged: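 Measured here is mRNA from a GAL4-UAS reporter in transfected HepG2 cells carrying a Gal4-fused receptor, 24 h post-dose. DMSO served as negative control and baseline.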
Sequence of human Thyroid Receptor alpha (THRa1), THRA (gene 7067) (P10827 whole entry, looked up, the tested form may be a part): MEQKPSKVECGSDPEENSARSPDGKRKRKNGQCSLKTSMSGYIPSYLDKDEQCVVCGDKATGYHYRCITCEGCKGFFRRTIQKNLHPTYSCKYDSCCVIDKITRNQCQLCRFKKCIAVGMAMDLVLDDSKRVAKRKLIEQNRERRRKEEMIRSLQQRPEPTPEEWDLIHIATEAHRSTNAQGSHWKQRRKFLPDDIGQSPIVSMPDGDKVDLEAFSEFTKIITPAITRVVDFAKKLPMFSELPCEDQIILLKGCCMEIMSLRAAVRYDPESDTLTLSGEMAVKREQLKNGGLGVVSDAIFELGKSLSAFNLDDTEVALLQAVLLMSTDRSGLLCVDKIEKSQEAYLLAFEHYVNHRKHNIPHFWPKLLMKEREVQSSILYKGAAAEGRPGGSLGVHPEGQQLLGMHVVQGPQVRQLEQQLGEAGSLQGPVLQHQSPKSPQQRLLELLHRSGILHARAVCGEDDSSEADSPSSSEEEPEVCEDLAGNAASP
As to `O=[N+]([O-])c1ccc(O)cc1C(F)(F)F`, the molecule was called inactive.

As for `O=C(O)c1ccc(O)cc1`, the molecule was classed as inactive.

Consider `CC1(C)O[C@@H]2C[C@H]3[C@@H]4CCC5=CC(=O)C=C[C@]5(C)[C@@]4(F)[C@@H](O)C[C@]3(C)[C@]2(C(=O)CO)O1`, for which the result was inactive.

With `CCCCC(CC)COC(=O)c1ccc(O)cc1` (centres undefined), the outcome was inactive.

As to `CC(C)(C)C1=CC(=O)C(C(C)(C)C)=CC1=O`, the molecule was called inactive.

On to `C=CCCCCCCCCCC`, for which the outcome was inactive.

These data come from PubChem BioAssay (EPA / NIEHS).
